# Shown are actives, neighbours in structure and some others; about 3.1% of the full set was active somewhere.
# Tau fibril FP = qHTS for Inhibitors of Tau Fibril Formation, Fluorescence Polarization; Microtubule-associated protein tau (Homo sapiens), P10636; K18 P301L tau heparin fibrillization, Alexa594 FP, 6 h; Potency, µM (top dose mostly 57.7 µM), for the others: at the highest dose activity, negative = inhibition, actives largely listed as inhibitors; 0.39% of 280,000 active; AID 1468, 2008; also: nearly all actives have a fitted effect of over 55% in size
# Target sequence (P10636 561-689 P618L limits assumed): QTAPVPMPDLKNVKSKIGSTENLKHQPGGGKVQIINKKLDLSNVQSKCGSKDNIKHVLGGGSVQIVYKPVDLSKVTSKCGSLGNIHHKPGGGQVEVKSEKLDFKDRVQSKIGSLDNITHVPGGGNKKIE
#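 Recombinant K18 P301L […], labeled with Alexa 594 at 0.24 uM over 15 uM unlabeled; heparin inducer 20 uM final; 37 C, 6 hr; FP endpoint.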
# TexasRed fluor = Total Fluorescence Counterscreen for Inhibitors of the Interaction of Thyroid Hormone Receptor and Steroid Receptor Coregulator 2 | TRb/SRC2 Texas Red total fluorescence interference | Potency, µM (titrated, usually from 106 µM), without a hit: at the top dose fluorescence change, negative = quenching | 0.29% of 280,000 active | AID 1479, 2009; active = well fitted curve in either direction with a large enough effect; inconclusive = small, poorly fitted or top-dose-only effect
#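 Human TRβ ligand-binding domain (0.6 uM) and Texas Red SRC2 peptide (20 nM) in Tris buffer with 1 uM T3 and 5% DMSO were incubated with pinned compound for 5 hr at ambient temperature. Total fluorescence was computed as S + 2P (555/632 nm).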
# Tau ThT inhib = qHTS for Inhibitors of Tau Fibril Formation, Thioflavin T Binding; Microtubule-associated protein tau (Homo sapiens), P10636; recombinant tau K18 P301L, heparin-induced fibrillization, ThT fluorescence; Potency, µM (top dose mostly 57.4 µM), inactives show at the top dose activity, negative = inhibition, actives largely listed as inhibitors; 2.1% of 270,000 active; also: nearly all actives have a fitted effect of over 55% in size
#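 K18 P301L tau (15 uM + 0.24 uM Alexa 594-tagged), heparin 20 uM, NaOAc pH 7, 6 h 37 C; ThT 30 uM, 1 h RT, ex 450/em 510 nm.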
# Tau fluor cs = Counterscreen qHTS for Inhibitors of Tau Fibril Formation, Fluorescence Polarization; tau K18 P301L (four-repeat tau fragment) Alexa594 fluorescence, heparin fibrillization; Potency, µM (series often up to 57.7 µM), without a hit: top-dose activity change, negative = decrease; 0.93% of 280,000 active; AID 1463, 2008; also: nearly all actives have a fitted effect of over 55% in size
#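 Human K18 P301L tau (15 uM unlabeled plus 0.24 uM Alexa 594-labeled, final) in 100 mM sodium acetate pH 7 was mixed with compound and 20 uM heparin and incubated 6 hr at 37 C.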
# GoLoco inh red = qHTS Assay for Inhibitors of RGS12 GoLoco Motif Activity (Red Fluorophore); Gai1:RGS12 GoLoco peptide FP, rhodamine, 10 min; 0.44% of 230,000 active; Potency, µM (series often up to 61.6 µM), without a hit: at the highest dose activity, negative = inhibition, most hits filed as inhibitors; AID 880, 2007; Guanine nucleotide-binding protein G(i) subunit alpha-1 (Homo sapiens), P63096; active = well fitted inhibition curve with a large enough effect, not every such curve was filed as active; inactive = no such curve, though single readings can be large or run the other way; also: nearly all actives have a fitted effect of over 30% in size
# Target sequence (P63096 whole entry, looked up): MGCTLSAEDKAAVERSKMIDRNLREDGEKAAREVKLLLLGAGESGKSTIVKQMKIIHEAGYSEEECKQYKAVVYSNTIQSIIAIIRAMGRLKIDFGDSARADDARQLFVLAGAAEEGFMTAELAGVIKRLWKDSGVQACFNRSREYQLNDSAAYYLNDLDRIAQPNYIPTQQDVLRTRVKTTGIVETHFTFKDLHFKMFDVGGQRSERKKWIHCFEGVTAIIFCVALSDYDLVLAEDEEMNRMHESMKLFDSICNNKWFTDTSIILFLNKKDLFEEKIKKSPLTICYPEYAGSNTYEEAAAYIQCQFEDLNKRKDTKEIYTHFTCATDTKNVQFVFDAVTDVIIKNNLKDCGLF
# TRb-SRC2 inh = qHTS for Inhibitors of the Interaction of Thyroid Hormone Receptor and Steroid Receptor Coregulator 2; TRbeta-SRC2 peptide binding, fluorescence polarization; receptor liganded with 1 µM T3; Potency, µM (doses to about 106 µM), for the others: at the top dose activity change, negative = inhibition, most hits filed as inhibitors; Thyroid hormone receptor beta (Homo sapiens), P10828; 0.065% of 280,000 active;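 also: plate controls were bound peptide for no effect and peptide without receptor for full effect; nearly all actives have a fitted effect of over 50% in size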
#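 A fluorescence polarization screen tested compounds at multiple concentrations against complex formation between 0.6 uM TRb ligand-binding domain and 20 nM Texas Red SRC2 peptide, with 1 uM T3 present; readout after 5 hr.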
# Starred values were filed as active, the others as inactive; ? = inconclusive; / = no result given; [ ] = another dose, or the depositor's remark. Unless noted, calls follow the shape of the dose curve; as a rule, active = well fitted curve in the direction sought with a large enough effect; inconclusive = small, poorly fitted or top-dose-only effect, or another doubt; inactive = no such curve, though single readings can be large; an effect the other way counts as inactive or inconclusive. Unless noted, % is scaled to controls: 0 for no effect and ±100 for the full control effect; potency is read from the fitted curve at half-maximal effect.
SMILES,Tau fibril FP,TexasRed fluor,Tau ThT inhib,Tau fluor cs,GoLoco inh red,TRb-SRC2 inh
Cc1ccc(C2CC(=O)N3CN(c4ccc(Br)cc4)CSC3=C2C#N)o1 (stereo not drawn),?,0%,?,-4%,173%,8%
CCOc1ccc(N2Nc3n[nH]c(N)c3N2)cc1,1%,-2%,13µM*,?,13%,-1%
S=C(NCCCn1ccnc1)Nc1ccc(Cl)cc1Cl,-7%,-4%,1%,0%,15%,3%
CC(C)(C)c1ccc(Oc2ccc(NC(=O)c3cccs3)cn2)cc1,28µM*,-2%,1%,?,-1%,-3%
Fc1ccc(CSc2nnc(Cc3sc(-c4ccccc4)nc3-c3ccccc3)o2)cc1,-12%,-10%,-10%,-26%,-5%,3%
O=C(CCN1CCN(C(c2ccccc2)c2ccccc2)CC1)N/N=C/c1ccc(O)cc1O,?,-1%,-16%,16µM*[quencher],2%,-2%
CN(C)c1ccc(NC(=O)/C=C/c2ccccc2Cl)cc1,17%,-2%,?,?,-19%,-19%
Cc1oc2c(c1C(=O)O)C(=O)c1ccccc1C2=O,-9%,-2%,?,-6%,16%,7%
N=C1/C(=C\c2coc3ccccc3c2=O)C(=O)N=C2SC=CN12,-4%,-6%,?,-28%,20%,0%
Cc1cc(C)c(S(=O)(=O)c2ccccc2C)c(Oc2ccccc2)n1,-4%,0%,-6%,-10%,3%,3%
CSc1ccc(C2C(C#N)=C(N)Oc3c2ccc(=O)c2c(C)oc(C)c32)cc1 (stereo not drawn),?,5%,25µM*,?,198%,-21%
CCc1cccc(C)c1NC(=O)c1cn2c3c(ccc(Cl)c3c1=O)OC(C)C2 (stereo not drawn),5%,100µM*[quencher],12%,6%,/,-19%
CC(=O)N(\C=C/C=C/C=C1\Sc2ccccc2C1=O)c1ccccc1,?,1%,6.3µM*,?,254%,3%
CC(=O)NNc1nc(-c2ccc(NC(C)=O)cc2)cs1,-3%,1%,-1%,-6%,60%,2%
O=C(CCl)Nc1ccc(N=Nc2ccccc2)cc1,-15%,-4%,5µM*,?,-34%,-8%
O=C(Nc1ncc(C(F)(F)F)cc1Cl)c1ccc(S(=O)(=O)N2CCOCC2)cc1,-1%,-6%,-1%,-5%,6%,-1%
CN(C)c1ccc(N=Nc2ccccc2C(=O)OCC(=O)N2CCCC2)cc1,6%,-2%,13µM*,-24%,8%,-2%
CCC(=O)c1cc(F)c(N2CCN(S(=O)(=O)c3ccccc3)CC2)cc1C,0%,-7%,-19%,-24%,-6%,-8%
O=C(NCc1ccco1)C1CCN(C(=O)N2CCOc3ccc(Cl)cc32)CC1,?,4%,20µM*,?,/,-2%
CN(C)Cc1cc(O)c(CN(C)C)cc1O,?,?,7.1µM*,?,4µM*,-26%
COc1ccc(C2C(C#N)=C(N)Oc3c2oc(CO)cc3=O)cc1 (stereo not drawn),-5%,-1%,-8%,-8%,4%,-14%
COc1ccc(C2C(C(=O)c3sc(C)nc3C)=C(O)C(=O)N2CCN(C)C)cc1 (stereo not drawn),8%,-4%,-4%,8%,7%,9%
CC(Sc1ccc(Cl)cc1)C(=O)Nc1ccccc1-c1ccccc1 (stereo not drawn),1%,25µM*[quencher],1%,-1%,-10%,-12%[53 µM]
